From PubChem BioAssay (Tox21)
Values without a mark were called inactive. Results filed as inconclusive are left out. A call without a number means that no potency is given here. Calls of active or inactive are those of the source. Calls follow the shape of the dose curve; as a rule, active = well fitted curve in the direction sought with a large enough effect in the repeat runs; inconclusive = weak or mixed curves; inactive = no such curve, though single readings can be large; an effect the other way counts as inactive or inconclusive.

Key:
[1] = Human pregnane X receptor (PXR) small molecule agonists, qHTS cell viability counter screen (AID 1346977); also: nearly all actives have a fitted effect of over 50% in size
In short: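 Cytotoxicity counter screen run in the same wells as the PXR luciferase assay, using PXR-Luc HepG2 cells in charcoal-stripped serum medium. Viability: CellTiter-Fluor fluorescence after 24hr compound treatment.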

[2] = Caspase-3/7 induction in HepG2 cells by small molecules, qHTS assay (AID 1346978); also: nearly all actives have a fitted effect of over 15% in size
In short: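 Wild-type HepG2 cells (2,000/well) were settled 5 h at 37 C, 5% CO2, then exposed to compounds in DMSO for 17 h. Caspase-3/7 activity was read by luminescence 30 min after adding Caspase-Glo 3/7 reagent at room temperature.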

[3] = Caspase-3/7 induction in CHO-K1 cells by small molecules, qHTS cell viability counter screen (AID 1346979); also: nearly all actives have a fitted effect of over 35% in size; also: potency is read from the fitted curve at half-maximal effect
In short: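 Cytotoxicity counter screen run in parallel with the caspase-3/7 assay: CHO-K1 cells, 16hr compound treatment at 37C, then CellTiter-Fluor for 1hr before fluorescence reading.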

[4] = Caspase-3/7 induction in CHO-K1 cells by small molecules, qHTS assay (AID 1346980); also: nearly all actives have a fitted effect of over 15% in size
In short: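 Wild-type cells were seeded at 1,500 per well and settled 5 hr at 37 C, 5% CO2, then exposed to DMSO-dissolved compounds for 17 hr. Caspase-Glo 3/7 reagent was added, and luminescence was read after 30min at room temperature.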

[5] = target: Nuclear receptor subfamily 1 group I member 2 (Homo sapiens) (UniProt O75469); assay: Human pregnane X receptor (PXR) small molecule agonists, qHTS assay (AID 1346982); also: nearly all actives have a fitted effect of over 35% in size; also: potency is read from the fitted curve at half-maximal effect
In short: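 Cells: HepG2 stably carrying PXR-Luc. Medium held 5% charcoal-stripped FBS. Compounds in DMSO added after 5 hr plating, incubated 24 hr, then luminescence quantified with ONE-Glo.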

[6] = target: Cytochrome P450 2D6 (Homo sapiens) (UniProt P10635); assay: Cytochrome P450 Family 2 Subfamily D Member 6 (CYP2D6) small molecule antagonists: luciferase reporter qHTS assay (AID 1671196); also: nearly all actives have a fitted effect of over 50% in size; also: potency is read from the fitted curve at half-maximal effect
In short: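 Enzyme and proluciferin substrate were first combined with test chemical for 10 min at room temperature. Adding NADPH regeneration solution started a 1 h reaction, stopped with luciferin detection reagent and read by luminescence 20 min later.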

[7] = Caspase-3/7 induction in HepG2 cells by small molecules, qHTS cell viability counter screen (AID 1346981); also: series mostly up to about 92 µM; nearly all actives have a fitted effect of over 30% in size
In short: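 Cell viability is measured as a cytotoxicity counter screen alongside the Caspase-Glo 3/7 readout in identical wells. Wild-type HepG2 cells are treated with test compounds for 16 hr at 37 C before CellTiter-Fluor addition and a 1-hr incubation.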

[8] = target: Nuclear receptor subfamily 1 group I member 2 (Rattus norvegicus) (UniProt Q9R1A7); assay: Rat pregnane X receptor (rPXR) activation by small molecules, qHTS assay (AID 1346983); conditions: rPXR luciferase reporter cells, One-Glo luminescence, 24 h; max activation: stronger effect = higher value; also: nearly all actives have a fitted effect of over 20% in size; also: potency is read from the fitted curve at half-maximal effect
In short: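 Cell-based rPXR luciferase reporter assay, 2,000 cells per well, rested 5hr at 37 C before compound addition in DMSO, then 24 hr at 37 C. One-Glo reagent was added and luminescence read after 30 min at room temperature.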

[9] = target: Nuclear receptor subfamily 1 group I member 2 (Homo sapiens) (UniProt O75469); assay: CYP3A4 induction through human pregnane X receptor (PXR) by small molecules, qHTS assay (AID 1346984); also: nearly all actives have a fitted effect of over 40% in size
In short: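 Quantitative HTS in DPX-2 cells, i.e. HepG2 transfected with PXR response element and CYP3A4-promoter luciferase. Compounds in DMSO incubated 24hr at 37C; then P450-Glo CYP3A4 substrate, 3uM final, 3hr; One-Glo luminescence.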

Nuclear receptor subfamily 1 group I member 2 (Homo sapiens), sequence (O75469 whole entry, looked up): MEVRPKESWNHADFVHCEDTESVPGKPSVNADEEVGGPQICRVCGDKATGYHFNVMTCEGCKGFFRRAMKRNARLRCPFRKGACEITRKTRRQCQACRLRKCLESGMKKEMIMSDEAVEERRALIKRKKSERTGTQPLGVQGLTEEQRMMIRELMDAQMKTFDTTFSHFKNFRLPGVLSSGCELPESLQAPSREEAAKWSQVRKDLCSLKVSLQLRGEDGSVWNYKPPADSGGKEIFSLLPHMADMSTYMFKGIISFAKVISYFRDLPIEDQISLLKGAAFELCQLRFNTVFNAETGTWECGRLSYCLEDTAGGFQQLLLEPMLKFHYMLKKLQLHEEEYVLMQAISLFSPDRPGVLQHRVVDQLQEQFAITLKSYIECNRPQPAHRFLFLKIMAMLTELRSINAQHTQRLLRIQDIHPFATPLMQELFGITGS
Nuclear receptor subfamily 1 group I member 2 (Rattus norvegicus), sequence (Q9R1A7 whole entry, looked up): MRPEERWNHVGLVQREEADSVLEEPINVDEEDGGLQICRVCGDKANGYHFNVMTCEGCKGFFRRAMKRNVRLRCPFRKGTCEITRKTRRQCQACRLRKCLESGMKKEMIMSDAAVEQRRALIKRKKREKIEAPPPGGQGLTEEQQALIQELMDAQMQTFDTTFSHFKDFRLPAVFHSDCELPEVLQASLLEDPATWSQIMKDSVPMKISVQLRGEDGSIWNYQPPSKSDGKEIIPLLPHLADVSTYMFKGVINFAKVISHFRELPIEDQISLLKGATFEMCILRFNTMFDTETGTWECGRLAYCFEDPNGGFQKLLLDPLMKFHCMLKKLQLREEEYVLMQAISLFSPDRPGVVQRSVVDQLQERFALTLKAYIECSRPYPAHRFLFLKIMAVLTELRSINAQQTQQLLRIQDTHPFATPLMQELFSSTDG
Cytochrome P450 2D6 (Homo sapiens), sequence (P10635 whole entry, looked up): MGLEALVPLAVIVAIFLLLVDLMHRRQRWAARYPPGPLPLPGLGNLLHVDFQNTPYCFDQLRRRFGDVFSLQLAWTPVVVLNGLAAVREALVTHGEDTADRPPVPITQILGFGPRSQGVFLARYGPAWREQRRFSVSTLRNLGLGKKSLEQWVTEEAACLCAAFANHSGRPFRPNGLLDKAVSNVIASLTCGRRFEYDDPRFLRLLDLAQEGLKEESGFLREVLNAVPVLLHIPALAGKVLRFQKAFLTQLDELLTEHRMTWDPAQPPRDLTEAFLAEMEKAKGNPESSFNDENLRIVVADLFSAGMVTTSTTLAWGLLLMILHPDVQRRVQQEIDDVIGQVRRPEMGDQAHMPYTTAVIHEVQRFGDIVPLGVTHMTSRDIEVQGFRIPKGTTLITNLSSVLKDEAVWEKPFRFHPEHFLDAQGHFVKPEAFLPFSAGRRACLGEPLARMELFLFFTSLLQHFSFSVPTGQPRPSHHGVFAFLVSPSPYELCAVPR

Row | SMILES | Potency [1] | Potency [2] | Potency [3] | outcome [4] | Potency [5] | Potency [6] | Potency [7] | max activation [8] | Potency [9] | Potency [8]
1 | CC1=C2[C@H](/C=C(\C)C(=O)O)CC[C@@H](C)[C@H]2CC1 | inactive | inactive | inactive | inactive | 56.5 µM (active) | – | – | – | – | –
2 | O=C(O)c1cccc(Cl)c1Cl | inactive | inactive | inactive | inactive | inactive | – | – | – | – | –
3 | NC(=O)Cc1cccc(C(=O)c2ccccc2)c1N | inactive | inactive | inactive | inactive | – | inactive | – | – | – | –
4 | CCCc1c2oc(C(=O)O)cc(=O)c2cc2c(=O)cc(C(=O)O)n(CC)c12 | inactive | inactive | inactive | inactive | – | inactive | – | – | – | –
5 | CCCCc1ccc2nc(NC(=O)OC)[nH]c2c1 | inactive | inactive | 1.19 µM (active) | inactive | – | inactive | inactive | – | – | –
6 | COC(=O)c1ccc(OC)cc1 | inactive | inactive | inactive | inactive | inactive | inactive | – | – | – | –
7 | CCCC(CCC)(C(=O)OCC)C(=O)OCC | inactive | inactive | inactive | inactive | – | inactive | – | – | – | –
8 | CC/C=C\CCOC(=O)CCCCC | inactive | inactive | inactive | inactive | inactive | inactive | – | – | – | –
9 | Cc1c(-c2ccccc2)oc2c(C(=O)OCCN3CCCCC3)cccc2c1=O | inactive | inactive | inactive | inactive | inactive | 5.49 µM (active) | – | -3.87% | inactive | –
10 | CN1CCN(c2c(F)cc3c(=O)c(C(=O)O)cn4c3c2SCC4)CC1 | inactive | inactive | inactive | inactive | inactive | – | – | -4.92% | inactive | –
11 | CC1(C)S[C@@H]2[C@H](NC(=O)C(C(=O)O)c3ccccc3)C(=O)N2[C@H]1C(=O)O (some centres not stated) | inactive | inactive | inactive | inactive | inactive | inactive | – | 0.938% | inactive | –
12 | CCOC(=O)CS | inactive | inactive | inactive | inactive | – | inactive | – | – | – | –
13 | CC1(C)O[C@@H]2C[C@H]3[C@@H]4CCC5=CC(=O)CC[C@]5(C)[C@@]4(F)[C@@H](O)C[C@]3(C)[C@]2(C(=O)CCl)O1 | inactive | inactive | inactive | inactive | 9.44 µM (active) | – | – | – | – | 1 µM (active)
14 | CC/C=C\CCOC(=O)C(C)C | inactive | inactive | inactive | inactive | inactive | inactive | – | – | – | –
15 | CCCCC(=O)O[C@]1(C(=O)CO)[C@H](C)C[C@H]2[C@@H]3CCC4=CC(=O)C=C[C@]4(C)[C@@]3(F)[C@@H](O)C[C@@]21C | inactive | inactive | inactive | inactive | inactive | – | – | – | inactive | –
16 | Cc1c[nH]c(=S)[nH]c1=O | inactive | inactive | inactive | inactive | inactive | – | – | – | – | –
17 | O=C1CCCCCCCCCCC(=O)OCCO1 | inactive | inactive | inactive | inactive | inactive | inactive | – | – | – | –

Row | SMILES | Potency [1] | Potency [2] | Potency [3] | outcome [4] | Potency [5] | Potency [6] | Potency [7] | max activation [8] | Potency [9] | Potency [8]
18 | CCCCCOc1ccc(C2SC(=O)NC2=O)cc1OCC (configuration not stated) | inactive | inactive | inactive | inactive | – | inactive | inactive | – | – | –
19 | CCCCNc1ccc(C(=O)OCCN(CC)CC)cc1 | inactive | inactive | inactive | inactive | – | 3.89 µM (active) | inactive | – | – | –
20 | COC(=O)N[C@H](C(=O)N[C@@H](Cc1ccccc1)[C@@H](O)CN(Cc1ccc(-c2ccccn2)cc1)NC(=O)[C@@H](NC(=O)OC)C(C)(C)C)C(C)(C)C | inactive | inactive | inactive | inactive | – | inactive | inactive | – | – | –
21 | C[C@]12CCC(=O)C=C1CC[C@@H]1[C@@H]2CC[C@@]2(C)[C@H]1CC[C@]2(O)C(=O)CO | inactive | inactive | inactive | inactive | inactive | – | – | 14.2% | inactive | –
22 | Cc1cc(S(=O)(=O)O)c(N)cc1Cl | inactive | inactive | inactive | inactive | inactive | – | – | – | – | –
23 | CC1CN(c2ccccc2)NC1=O (configuration not stated) | inactive | inactive | inactive | inactive | 54.5 µM (active) | 31.7 µM (active) | – | – | – | –
24 | O=C1CCCCC1C1CCCCC1 (configuration not stated) | inactive | inactive | inactive | inactive | – | inactive | inactive | – | – | –
25 | O=C(O)[C@@H](O)[C@H](O)[C@H](O)[C@@H](O)C(=O)O | inactive | inactive | inactive | inactive | inactive | inactive | – | – | – | –
26 | O=Cc1ccc(F)c(Br)c1 | inactive | inactive | inactive | inactive | inactive | inactive | – | – | – | –
27 | CCCCCCCOC(=O)CCC | inactive | inactive | inactive | inactive | inactive | 20 µM (active) | – | – | – | –
28 | CC(=O)Nc1ccc(C)c(Cl)c1 | inactive | inactive | inactive | inactive | – | inactive | – | – | – | –
29 | CCC(=O)O[C@]1(C(=O)SCF)[C@H](C)C[C@H]2[C@@H]3C[C@H](F)C4=CC(=O)C=C[C@]4(C)[C@@]3(F)[C@@H](O)C[C@@]21C | inactive | inactive | inactive | inactive | 0.473 µM (active) | inactive | – | – | inactive | 1.58 µM (active)
30 | CCCC1CCC(=O)O1 (configuration not stated) | inactive | inactive | inactive | inactive | inactive | inactive | – | – | – | –
31 | CC(C)=CCCC(C)CCOC=O (configuration not stated) | inactive | inactive | inactive | inactive | – | inactive | inactive | – | – | –
32 | CC(=O)OC(C)OC(C)=O | inactive | inactive | inactive | inactive | – | inactive | inactive | – | – | –
33 | CCCOc1ccc2c(c1)CC[C@@H]1[C@@H]2CC[C@]2(C)C(OC)CC[C@@H]12 (some centres not stated) | inactive | inactive | – | inactive | inactive | 15.5 µM (active) | inactive | – | – | –
